Experimental data published in PubChem BioAssay AID1159580 (chemical genetic matrix, 2015).
About 2,000 (36%) of roughly 5,500 compounds were called active. About 18% were inconclusive and are not listed. Rule as the data show it: active = normalized growth mostly below about 0.91 (no sharp cut-off); inconclusive = no clear call, values can overlap the other calls; inactive = mostly above about 0.92. The list shows a part of the results.

Assay: chemical genetic growth profiling, strain panel (AID 1159580);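 also: tested at 20 µM; growth read once vehicle control cultures reached saturation at 30 °C; 1 = growth at the plate median or of vehicle wells; lower values mean less growth of the strain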
Conditions: growth OD

Measured: normalized growth

CN1CCCN=C1COC(=O)C(O)(c1ccccc1)C1CCCCC1 (configuration not stated)
inactive: S. cerevisiae deletion strains, locus YJR075W, strain HOC1, stronger effect = lower value 0.993 | S. cerevisiae deletion strains, locus YKL009W, strain mrt4, stronger effect = lower value 0.999 | S. cerevisiae deletion strains, locus YKL068W, stronger effect = lower value 0.989 | S. cerevisiae deletion strains, locus YKL085W, strain MDH1 (second series), stronger effect = lower value 1 | S. cerevisiae deletion strains, locus YKL085W, strain MDH1, stronger effect = lower value 1 | S. cerevisiae deletion strains, locus YKL160W, strain elf1, stronger effect = lower value 0.998 | S. cerevisiae deletion strains, locus YKL190W, strain CNB1, stronger effect = lower value 0.997 | S. cerevisiae deletion strains, locus YKR001C, strain vps1, stronger effect = lower value 0.975 | S. cerevisiae deletion strains, locus YKR026C, strain gcn3, stronger effect = lower value 0.997 | S. cerevisiae deletion strains, locus YKR091W, strain srl3, stronger effect = lower value 1 | S. cerevisiae deletion strains, locus YLL001W, strain dnm1, stronger effect = lower value 0.989 | S. cerevisiae deletion strains, locus YLL026W, stronger effect = lower value 0.991 | S. cerevisiae deletion strains, locus YLL041C, strain sdh2, stronger effect = lower value 0.998 | S. cerevisiae deletion strains, locus YLR027C, strain aat2, stronger effect = lower value 0.993 | S. cerevisiae deletion strains, locus YLR039C, strain RIC1, stronger effect = lower value 1.02 | S. cerevisiae deletion strains, locus YLR058C, strain SHM2, stronger effect = lower value 1.01 | S. cerevisiae deletion strains, locus YLR102C, strain apc9, stronger effect = lower value 0.993 | S. cerevisiae deletion strains, locus YLR113W, strain HOG1, stronger effect = lower value 1.01 | S. cerevisiae deletion strains, locus YLR221C, strain rsa3, stronger effect = lower value 0.992 | S. cerevisiae deletion strains, locus YLR258W, strain gsy2, stronger effect = lower value 1 | S. cerevisiae deletion strains, locus YLR262C, strain YPT6 (second series), stronger effect = lower value 0.988 | S. cerevisiae deletion strains, locus YLR262C, strain YPT6, stronger effect = lower value 1.02 | S. cerevisiae deletion strains, locus YLR268W, strain sec22, stronger effect = lower value 0.971 | S. cerevisiae deletion strains, locus YLR320W, strain mms22, stronger effect = lower value 1.01 | S. cerevisiae deletion strains, locus YLR330W, strain CHS5, stronger effect = lower value 1.01 | S. cerevisiae deletion strains, locus YLR342W, strain FKS1 (second series), stronger effect = lower value 1.02 | S. cerevisiae deletion strains, locus YLR342W, strain FKS1, stronger effect = lower value 1 | S. cerevisiae deletion strains, locus YLR357W, strain rsc2, stronger effect = lower value 0.976 | S. cerevisiae deletion strains, locus YLR370C, strain arc18, stronger effect = lower value 0.992 | S. cerevisiae deletion strains, locus YLR371W, strain rom2, stronger effect = lower value 0.993 | S. cerevisiae deletion strains, locus YLR384C, strain iki3, stronger effect = lower value 0.982 | S. cerevisiae deletion strains, locus YLR418C, strain cdc73, stronger effect = lower value 0.973 | S. cerevisiae deletion strains, locus YML016C, strain PPZ1, stronger effect = lower value 1.01 | S. cerevisiae deletion strains, locus YML032C, strain rad52, stronger effect = lower value 0.979 | S. cerevisiae deletion strains, locus YML120C, strain ndi1, stronger effect = lower value 1 | S. cerevisiae deletion strains, locus YML124C, strain tub3, stronger effect = lower value 0.992 | S. cerevisiae deletion strains, locus YMR058W, strain fet3, stronger effect = lower value 0.95 | S. cerevisiae deletion strains, locus YMR078C, strain ctf18, stronger effect = lower value 0.992 | S. cerevisiae deletion strains, locus YMR125W, strain sto1, stronger effect = lower value 0.992 | S. cerevisiae deletion strains, locus YMR129W, stronger effect = lower value 0.995 | S. cerevisiae deletion strains, locus YMR205C, strain PFK2, stronger effect = lower value 0.993 | S. cerevisiae deletion strains, locus YMR223W, strain ubp8, stronger effect = lower value 1 | S. cerevisiae deletion strains, locus YMR231W, strain pep5, stronger effect = lower value 0.99 | S. cerevisiae deletion strains, locus YMR263W, strain SAP30, stronger effect = lower value 1.01 | S. cerevisiae deletion strains, locus YMR307W, strain GAS1, stronger effect = lower value 1.03 | S. cerevisiae deletion strains, locus YNL067W, strain RPL9B, stronger effect = lower value 0.992 | S. cerevisiae deletion strains, locus YNL071W, strain lat1, stronger effect = lower value 0.994 | S. cerevisiae deletion strains, locus YNL128W, strain TEP1, stronger effect = lower value 1.01 | S. cerevisiae deletion strains, locus YNL153C, strain GIM3, stronger effect = lower value 1 | S. cerevisiae deletion strains, locus YNL183C, strain NPR1, stronger effect = lower value 0.947 | S. cerevisiae deletion strains, locus YNL209W, strain ssb2, stronger effect = lower value 0.99 | S. cerevisiae deletion strains, locus YNL233W, strain BNI4, stronger effect = lower value 0.998 | S. cerevisiae deletion strains, locus YNL248C, strain rpa49, stronger effect = lower value 0.993 | S. cerevisiae deletion strains, locus YNL250W, strain rad50, stronger effect = lower value 0.988 | S. cerevisiae deletion strains, locus YNL271C, strain bni1, stronger effect = lower value 0.987 | S. cerevisiae deletion strains, locus YNL298W, strain CLA4, stronger effect = lower value 0.994 | S. cerevisiae deletion strains, locus YNL307C, strain MCK1, stronger effect = lower value 0.981 | S. cerevisiae deletion strains, locus YNL322C, strain KRE1 (second series), stronger effect = lower value 1 | S. cerevisiae deletion strains, locus YNL322C, strain KRE1, stronger effect = lower value 1 | S. cerevisiae deletion strains, locus YNR049C, strain mso1, stronger effect = lower value 0.994 | S. cerevisiae deletion strains, locus YNR052C, strain pop2, stronger effect = lower value 0.999 | S. cerevisiae deletion strains, locus YOL006C, strain TOP1, stronger effect = lower value 1.04 | S. cerevisiae deletion strains, locus YOL012C, strain htz1 0.733 | S. cerevisiae deletion strains, locus YOL147C, strain pex11, stronger effect = lower value 0.99 | S. cerevisiae deletion strains, locus YOR001W, strain rrp6, stronger effect = lower value 1.01 | S. cerevisiae deletion strains, locus YOR061W, strain CKA2, stronger effect = lower value 1.01 | S. cerevisiae deletion strains, locus YOR069W, strain VPS5, stronger effect = lower value 1.01 | S. cerevisiae deletion strains, locus YOR070C, strain gyp1, stronger effect = lower value 1.01 | S. cerevisiae deletion strains, locus YOR080W, strain dia2, stronger effect = lower value 0.996 | S. cerevisiae deletion strains, locus YOR083W, strain WHI5, stronger effect = lower value 0.995 | S. cerevisiae deletion strains, locus YOR106W, strain vam3, stronger effect = lower value 1.01 | S. cerevisiae deletion strains, locus YOR136W, strain idh2, stronger effect = lower value 0.991 | S. cerevisiae deletion strains, locus YOR144C, strain elg1, stronger effect = lower value 0.991 | S. cerevisiae deletion strains, locus YOR184W, strain ser1, stronger effect = lower value 1 | S. cerevisiae deletion strains, locus YOR231W, strain MKK1, stronger effect = lower value 1 | S. cerevisiae deletion strains, locus YOR265W, strain rbl2, stronger effect = lower value 0.984 | S. cerevisiae deletion strains, locus YOR270C, strain vph1, stronger effect = lower value 1.02 | S. cerevisiae deletion strains, locus YOR290C, strain snf2, stronger effect = lower value 1.02 | S. cerevisiae deletion strains, locus YOR316C, strain cot1, stronger effect = lower value 1 | S. cerevisiae deletion strains, locus YPL051W, strain arl3, stronger effect = lower value 0.997 | S. cerevisiae deletion strains, locus YPL055C, strain LGE1, stronger effect = lower value 0.998 | S. cerevisiae deletion strains, locus YPL078C, strain atp4, stronger effect = lower value 0.998 | S. cerevisiae deletion strains, locus YPL106C, strain sse1, stronger effect = lower value 0.989 | S. cerevisiae deletion strains, locus YPL240C, strain hsp82, stronger effect = lower value 0.991 | S. cerevisiae deletion strains, locus YPL241C, strain CIN2, stronger effect = lower value 1.01 | S. cerevisiae deletion strains, locus YPL256C, strain CLN2, stronger effect = lower value 0.992 | S. cerevisiae deletion strains, locus YPR119W, strain clb2, stronger effect = lower value 0.993 | S. cerevisiae deletion strains, locus YPR141C, strain kar3, stronger effect = lower value 0.994 | S. cerevisiae deletion strains, locus YPR163C, strain tif3, stronger effect = lower value 0.991 | S. cerevisiae deletion strains, locus YPR167C, strain met16, stronger effect = lower value 0.987 | S. cerevisiae deletion strains, strain wtn01, stronger effect = lower value 0.966 | S. cerevisiae strains, strain wild type, stronger effect = lower value 1
